The values below come from PubChem BioAssay (Tox21).

The structures appear in SMILES notation. A number with no mark means an inactive call. Calls of active or inactive are those of the source. Calls follow the shape of the dose curve; as a rule, active = well fitted curve in the direction sought with a large enough effect in the repeat runs; inconclusive = weak or mixed curves; inactive = flat fitted curve, though single readings scatter.
% is scaled to controls: 0 for no effect and ±100 for the full control effect.

The nature of the assay: qHTS assay to test for compound auto fluorescence at 535 nm (green) in HEK293 cells (AID 720680). The following applies: green autofluorescence 485/535 nm; series mostly up to 91.3 µM; fluorescence, % of fluorescein: at the top concentration. An excerpt:
U.S. Tox21 Program National Center for Advancing Translational Sciences [NCATS] NIH Chemical Genomics Center [NCGC] U.S. Environmental Protection Agency [EPA] National Institutes of Environmental Health Sciences [NIEHS] National Toxicology Program [NTP] U.S. Food and Drug Administration [FDA] Tox21 Assay Overview: Compound auto fluorescence often interferes with screening of the compound library against various biological targets and signaling pathways. Some of these compounds may have fluorophoric properties. Such properties may interfere with the assay outputs resulting in false positives and/or negatives. To decrease such complications and ensure the compound activities are relevant in terms of biological response, the Tox21 10K compound library was screened for auto fluorescence. From the fluorophores used as reporter signals in our screening assays, the auto fluorescence equivalencies of compounds against three fluorophores have been evaluated: Triamterene, Fluorescein and Rose Bengal sodium for blue, green and red fluorescence, respectively. The fluorescence intensities were measured using Excitation/Emission wavelengths at 405/460nm, 485/535nm and 540/590nm for blue, green and red labels, respectively. This assay includes the green fluorescence data.
Tox21 Assay Protocol Summary: 2,000 HEK293 cells in 5 uL of culture medium containing 10% dialyzed FBS per well were dispensed into black wall/clear bottom 1536-well plates using a Multidrop Combi Dispenser (Thermo Scientific). The assay plates were incubated for 4-5 hr at 37C to allow cell attachment to the well bottom, followed by the transfer of 23 nL compound or DMSO vehicle by a pintool work station (Kalypsys, San Diego, CA). After the assay plates were incubated overnight at 37C and 5% CO2, fluorescence intensities in the assay plates were measured by an Envision (PerkinElmer, Shelton, CT) plate reader using three labels for measuring blue, green and red fluorescence at […] 460, 535 and 590nm respectively.
(In general: Quantitative high-throughput screening tests each substance at several concentrations.)
In the case of `CCc1ccccc1`, the “fluorescence, % of fluorescein” value is -0.0724%.
Still for that read-out and setting: the same measure for `C[C@]1(Cn2ccnn2)[C@H](C(=O)O)N2C(=O)C[C@H]2S1(=O)=O`: -0.0886% [at 46 µM]; for `Cc1ccc(Cl)c(Nc2ccccc2C(=O)O)c1Cl`: -0.157% [at 46 µM]; for `C/C=C\C/C=C/CCCCCCCCOC(C)=O`: 0.16%.
With `O=C(/C=C/c1ccc(O)c(O)c1)O[C@@H]1C[C@@](OC(=O)/C=C/c2ccc(O)c(O)c2)(C(=O)O)C[C@@H](O)[C@@H]1O`, the “fluorescence, % of fluorescein” value is -0.081% [at 46 µM].
The same measure, in the same setting: the same measure for `CC1(CN2CCC(n3c(=O)[nH]c4ccccc43)CC2)OCc2ccccc2-n2cccc21` (stereo not given): 0.109% [at 46 µM].
On the same count and under the same terms, the same measure for `COc1cc(Nc2c(C#N)cnc3cc(OCCCN4CCN(C)CC4)c(OC)cc23)c(Cl)cc1Cl`: -0.0929% [at 46 µM].
Still for that read-out and setting: the same measure for `CCOC(=O)[C@H](CCc1ccccc1)N[C@@H](C)C(=O)N(CC(=O)O)C1Cc2ccccc2C1`: -0.0082% [at 46 µM].
Consider `C(=C\c1ccccc1)/c1ccccc1`, for which the “fluorescence, % of fluorescein” value was -0.047% [at 95.7 µM].
The same measure, in the same setting: the same measure for `CC=C(Cl)Cl`: -0.0798%.
As to `Oc1cccc(O)c1O`, the outcome was inactive.
As for `CN1C(=O)c2ccccc2C1=O`, the “fluorescence, % of fluorescein” value was -0.276%.
Same read-out and setting: the same measure for `COc1cc(C(=O)NC2CCN(C)CC2)ccc1Nc1ncc2c(n1)N(C1CCCC1)CC(F)(F)C(=O)N2C`: -0.147%; for `CCC1CO1` (stereo not given): 0.039%.
Same read-out and setting: the same measure for `CCC(=O)OC`: -0.0007%; for `CCC1(CO)COCOC1`: -0.072%.
On the same count and under the same terms, the same measure for `O=C1c2ccccc2C(=O)C1c1nc2ccccc2c(Br)c1O`: 0.065%.
`CC(=O)OCC(=O)NCCCOc1cccc(CN2CCCCC2)c1`: the outcome was inactive.
In the case of `Nc1ccc(N=Nc2ccccc2)c(N)c1`, the “fluorescence, % of fluorescein” value is -0.345%.
The same measure, in the same setting: the same measure for `O=[N+]([O-])c1ccc(Nc2ccc(Nc3ccccc3)c(S(=O)(=O)O)c2)c([N+](=O)[O-])c1`: -0.264%; for `CCCCC(CC)COP(=O)(O)O` (stereo not given): -0.012% [at 95.7 µM]; for `C=C/C(C)=C/C/C=C(\C)CCC=C(C)C`: 0.0657%.
Still for that read-out and setting: the same measure for `CCCCOc1ccc(OCCCN2CCOCC2)cc1`: 0.0257% [at 18.6 µM]; for `O=C(O)C[C@H](NC(=O)OCc1ccccc1)C(=O)O`: 0.0163%; for `O=C1c2ccccc2C(=O)c2c(O)c(O)cc(O)c21`: 0.581%.
On the same count and under the same terms, the same measure for `NC1[C@H]2CN(c3nc4c(cc3F)c(=O)c(C(=O)O)cn4-c3ccc(F)cc3F)C[C@@H]12` (stereo not given in full): -0.0084% [at 46 µM].
`CC1CC(OC(=O)C(O)c2ccccc2)CC(C)(C)N1C` (stereo not given): the result was inactive.
On the same count and under the same terms, the same measure for `CO/N=C(/C(=O)N[C@@H]1C(=O)N2C(C(=O)O)=C(COC(N)=O)CS[C@H]12)c1ccco1`: “inactive”.
On to `Cc1ccc(CO)cc1`, for which the “fluorescence, % of fluorescein” value was 0.0558% [at 95.7 µM].
For the compound `C[C@]12CC[C@@H]3c4ccc(O)cc4CC[C@H]3[C@@H]1CC[C@@H]2OC(=O)CCC1CCCC1`, the compound was classed as inactive.
For the compound `COc1cc(N)c(Cl)cc1C(=O)NC1CCN(CCCOc2ccc(F)cc2)CC1OC` (stereo not given), the fluorescence, % of fluorescein was 0.0057% [at 18.6 µM].
Turning to `CN1C(=O)OC(C)(C)C1=O`, the result was inactive.
As to `CCCCCCCC/C=C\CCCCCCCCCCCC(=O)O`, the “fluorescence, % of fluorescein” value is -0.0301% [at 95.7 µM].
On to `O=C(O)CCC(=O)C(=O)O`, for which the result was inactive.
For the compound `Oc1cc2c(cc1O)[C@H]1c3ccc(O)c(O)c3OC[C@@]1(O)C2`, the “fluorescence, % of fluorescein” value was 3.29% [at 95.7 µM].
The same measure, in the same setting: the same measure for `O=C(CCc1ccc(O)cc1)c1c(O)cc(O)cc1O`: 0.173% [at 95.7 µM].
As to `CCOC(=O)c1ccccc1C(=C1C=C(Br)C(=O)C(Br)=C1)c1cc(Br)c(O)c(Br)c1`, the “fluorescence, % of fluorescein” value is -0.159%.
On the same count and under the same terms, the same measure for `CN1C[C@H](C(=O)N[C@]2(C)O[C@@]3(O)[C@@H]4CCCN4C(=O)[C@H](Cc4ccccc4)N3C2=O)C[C@@H]2c3cccc4[nH]cc(c34)C[C@H]21`: 0.494% [at 46 µM].
As to `CCOC(C)=O`, the outcome was inactive.
Take `CCCCCCNC(=O)n1cc(F)c(=O)[nH]c1=O`: the “fluorescence, % of fluorescein” value is -0.124% [at 46 µM].
